High-throughput results deposited in PubChem BioAssay by Sanford-Burnham Center for Chemical Genomics.
CF NFkB block: inhibitors of PAF-induced NF-kB signaling, primary screen, cell-based, GFP fluorescence, uHTS; KKLEB NF-kB-GFP reporter, GFP fluorescence overnight; inhibition, % at 5 µM; actives 0.86% (n = 360,000); AID 588850, 2011;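 active = at least 50% inhibition at 5 µM, scaled per plate between neutral and stimulator controls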;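 also: PAF is a Pseudomonas aeruginosa culture filtrate used as stimulus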
C8 TRAIL sens: viability loss with TRAIL in NB7+C8 cells, primary screen, TRAIL sensitizer project, cell-based, ATPlite luminescence; inhibition (viability loss, TRAIL sensitization), % at 10 µM; actives 1% (n = 360,000); AID 624354, 2012;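 active = compounds causing at least 50% loss of cell viability in the single-dose screen, relative to plate controls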
HIF-2a block: HIF-2a reporter inhibitors, primary screen, luminescence, 786-0 RCC cells. 786-0 RCC cells HIF-2a reporter, luciferase luminescence, overnight. inhibition, % at 18.8 µM. actives 0.72% (n = 360,000). AID 624352, 2012;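 active = inhibition of the luminescence signal of 40% or more relative to plate controls, in a single-dose primary screen at 18.75 µM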
PPC-1+TRAIL kill: compounds killing PPC-1 cancer cells with TRAIL present, primary screen, TRAIL potentiator project, ATPLite luminescence, uHTS. cell killing (% activity), % at 4 µM or 5 µM. actives 0.41% (n = 220,000). PPC-1 cells + TRAIL, ATPLite viability luminescence;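 active = cell killing above 50% in the first pass at 4 µM, then a duplicate retest at 5 µM averaging 50% or more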
Peg3 prom inh-1: Peg3 promoter-driven luciferase inhibitors, primary screen, cell-based, HeLa, luciferase luminescence; HeLa PEG-Prom luciferase reporter, overnight; inhibition, % at 20 µM; actives 1.7% (n = 360,000);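 active = inhibition of at least 50% at 20 µM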
KKLEB cytotox: cytotoxicity in KKLEB CF airway cells, primary screen, cytotoxicity control for CF NF-kB inhibitor project, cell-based, uHTS, fluorescence assay plates; KKLEB CF airway cells viability, ATPlite luminescence, overnight; stronger effect = lower value; cells stimulated with P. aeruginosa culture filtrate; AID 602141, 2011; activity change (cytotoxicity), % at 5 µM; actives 0.36% (n = 360,000);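 active = corrected activity change at or below -50% at 5 µM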
Peg3 prom inh-2: Peg3 promoter reporter inhibitors, retest, confirmation, cell-based, HeLa, luciferase reporter, single concentration; shares compounds with Peg3 prom inh-1; HeLa PEG-Prom luciferase reporter, luminescence, overnight; inhibition, % at 20 µM; actives 84% (n = 1,300); AID 602417, 2012;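 active = at 20 µM dose, 40% or more inhibition averaged across four replicates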
CF NFkB conf: inhibitors of PAF-induced NF-kB signaling, retest, confirmation, cell-based, GFP fluorescence, single concentration; inhibition, % at 5 µM; KKLEB CF airway cells, overnight; shares compounds with CF NFkB block; actives 64% (n = 1,300); in the data active = inhibition above about 40%;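 also: stimulus PAF is a Pseudomonas aeruginosa filtrate and not platelet activating factor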
Mdm2-MdmX confirm: retested Mdm2-MdmX interaction blockers, confirmation, cell-based, luminescence, single concentration, set 2; shares compounds with HIF-2a block; AID 504601, 2011; actives 99% (n = 740); inhibition, % at 8 µM; SaOS-2 split-luciferase Mdm2/MdmX complementation;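 active = mean inhibition of the luminescence signal across two replicates at or above 26 percent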
Target sequence (O15151 whole entry, looked up): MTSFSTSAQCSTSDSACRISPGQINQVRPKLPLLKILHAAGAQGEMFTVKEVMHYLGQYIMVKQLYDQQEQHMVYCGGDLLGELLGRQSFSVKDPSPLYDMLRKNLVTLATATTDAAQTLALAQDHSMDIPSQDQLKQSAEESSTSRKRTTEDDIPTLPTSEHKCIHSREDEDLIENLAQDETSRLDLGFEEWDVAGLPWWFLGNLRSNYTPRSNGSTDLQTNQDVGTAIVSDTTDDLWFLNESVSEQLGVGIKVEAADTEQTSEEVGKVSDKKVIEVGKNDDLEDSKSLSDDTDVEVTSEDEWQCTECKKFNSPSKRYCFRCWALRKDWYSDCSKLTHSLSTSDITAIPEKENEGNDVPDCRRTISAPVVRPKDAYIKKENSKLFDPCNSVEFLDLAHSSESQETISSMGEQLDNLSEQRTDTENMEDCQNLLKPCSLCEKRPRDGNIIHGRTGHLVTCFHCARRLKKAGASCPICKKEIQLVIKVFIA
Target sequence (Q00987 whole entry, looked up): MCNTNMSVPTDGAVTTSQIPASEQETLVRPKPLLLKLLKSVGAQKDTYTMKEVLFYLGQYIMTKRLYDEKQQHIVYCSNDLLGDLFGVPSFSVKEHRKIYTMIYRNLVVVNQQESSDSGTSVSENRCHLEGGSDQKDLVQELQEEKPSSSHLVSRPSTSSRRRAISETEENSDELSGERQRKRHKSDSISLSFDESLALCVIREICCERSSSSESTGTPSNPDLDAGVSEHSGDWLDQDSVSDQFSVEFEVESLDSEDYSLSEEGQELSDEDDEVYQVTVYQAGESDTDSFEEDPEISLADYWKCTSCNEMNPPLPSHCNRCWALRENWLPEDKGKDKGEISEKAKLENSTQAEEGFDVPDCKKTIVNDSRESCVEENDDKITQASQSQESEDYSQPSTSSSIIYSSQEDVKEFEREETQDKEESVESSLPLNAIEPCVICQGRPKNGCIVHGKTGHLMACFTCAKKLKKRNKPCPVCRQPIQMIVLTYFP
HIF-2a conf: HIF-2a reporter inhibitor retest, confirmation, luminescence, 786-0 RCC cells; shares compounds with HIF-2a block; HIF-2a luciferase reporter luminescence, overnight; inhibition, % at 18.8 µM; actives 56% (n = 1,800); AID 651580, 2012;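 active = mean inhibition across four replicates of at least 40 percent at the single tested concentration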
HIF-1a cs: HIF-1a luciferase reporter signal reduction – MiaPaCa-2 cells, single concentration, counter-screen for HIF-2a inhibitor project, confirmation. shares compounds with HIF-2a block. MiaPaCa-2 HIF-1a luciferase reporter, desferoxamine, overnight. inhibition, % at 18.8 µM. actives 72% (n = 1,800). AID 651589, 2012;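 active = mean inhibition of the reporter signal across four replicates at the single tested dose of 50% or more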
A number is an active result; 0 = inactive; - = not tested or not shown. This is a sample that favours compounds with a hit; in the whole collection about 3.1% have one here.

SMILES | CF NFkB block | C8 TRAIL sens | HIF-2a block | PPC-1+TRAIL kill | Peg3 prom inh-1 | KKLEB cytotox | Peg3 prom inh-2 | CF NFkB conf | others
CC1CCCC(NC(=O)CSc2nnc(C(F)(F)F)n2C)C1C (configuration not stated) | 0 | 0 | 0 | - | 0 | 0 | - | -
O=C1C(=Cc2ccccc2[N+](=O)[O-])Cc2ccccc21 | 89 | 0 | 0 | - | 100 | 0 | - | 85
O=C1c2cccc3cc([N+](=O)[O-])cc(c23)C(=O)N1CCN1CCCC1 | 0 | 59 | 0 | 0 | 112 | 0 | 99 | - | Mdm2-MdmX confirm=101
Cc1ccc2oc(=O)c3cnn(CC(=O)Nc4cc(-c5cccc(F)c5)no4)c3c2c1 | 53 | 0 | 0 | 0 | 0 | 0 | - | 0
Nc1cc2c3c(cccc3c1)C(=O)N(CCN1CCCC1)C2=O | 0 | 0 | 54 | 0 | 107 | 0 | 95 | - | HIF-2a conf=0;HIF-1a cs=102
Nc1ccc2c(c1)OC1(CCCC1)O2 | 0 | 0 | 52 | 0 | 77 | 0 | 56 | - | Mdm2-MdmX confirm=31;HIF-2a conf=0;HIF-1a cs=79
CC1(C)O[C@@H]2C[C@H]3[C@@H]4CCC5=CC(=O)C=C[C@]5(C)[C@@]4(F)[C@@H](O)C[C@]3(C)[C@]2(C(=O)CO)O1 | 67 | 0 | 0 | 0 | 0 | 0 | - | 0
NS(=O)(=O)c1ccc(NC(=O)CSc2nnc(-c3ccc(O)cc3)o2)cc1 | 0 | 0 | 0 | - | 0 | 0 | - | -
Cc1cc(-c2ccccc2)nc(N/N=C/c2cccnc2)n1 | 0 | 0 | 0 | 0 | 0 | 0 | - | -
CCOc1ccc(C(C(=O)NCC2CCCO2)N(Cc2cccs2)C(=O)c2snc(C(N)=O)c2N)cc1 (configuration not stated) | 72.0 | 0 | 0 | - | 0 | 0 | - | 71.7
COc1ccccc1NC(=O)c1cc2c(CO)cnc(C)c2oc1=Nc1ccc(OC)c(OC)c1 | 86 | 0 | 0 | - | 56 | 0 | - | 85
Cc1cnc(NC(=O)c2ccc3c(c2)OCCO3)s1 | 0 | 94 | 77 | - | 87 | -58 | 81 | - | HIF-2a conf=90;HIF-1a cs=80
CN(C)c1c([N+](=O)[O-])cc(N2C(=O)C=CC2=O)cc1[N+](=O)[O-] | 0 | 0 | 94 | - | 104 | 0 | 96 | - | HIF-2a conf=57;HIF-1a cs=0
CN(c1cccc(Cl)c1)S(=O)(=O)c1cccc(C(=O)Nc2nc3ccccc3[nH]2)c1 | 80.4 | 0 | 0 | 0 | 75.9 | 0 | - | 47.0
COc1c(Br)cc(Br)cc1/C=N/NC(=O)c1cccnc1 | 0 | 0 | 0 | - | 0 | 0 | - | -
O=C1NC(=S)SC1=Cc1ccc2c(c1)OCO2 | 0 | 0 | 0 | - | 0 | 0 | - | -
CC1=C(C(=O)OCc2ccc3c(c2)OCO3)C(c2ccc(Cl)cc2)NC(=O)N1 (configuration not stated) | 93 | 0 | 0 | 0 | 53 | 0 | 0 | - | Mdm2-MdmX confirm=95
COc1ccc([C@]2(C(C)C)ON(c3ccccc3C(F)(F)F)C2=O)cc1 | 58.3 | 0 | 0 | - | 66.2 | 0 | - | 51.7
CC(C)(C)C(=O)Nc1ccc(NC(=O)c2ccco2)nc1 | 0 | 95 | 90 | - | 108 | 0 | 92 | - | Mdm2-MdmX confirm=98;HIF-2a conf=96;HIF-1a cs=96
CC1CCN(c2ccc3nnc(CCC(=O)Nc4cccc(F)c4)n3n2)CC1 | 0 | 0 | 0 | - | 0 | 0 | - | -
O=C(NC1CCCC1)c1cc(-c2cccc(Cl)c2)on1 | 0 | 0 | 0 | - | 0 | 0 | - | -
COc1ccc(OCC(=O)N/N=C(\C)c2ccc(-n3ccnc3)cc2)cc1 | 0 | 0 | 0 | 0 | 0 | 0 | - | -
CCOC(=O)N1CCC(NC(=O)c2ccc3c(c2)N=C(C)c2c(C)ccc(C)c2S3)CC1 | 57.3 | 0 | 0 | - | 0 | 0 | - | 57.6
CC(C)OCCCNC(=O)c1c(N)n(/N=C/c2ccccn2)c2nc3ccccc3nc12 | 56.4 | 0 | 0 | 0 | 0 | 0 | - | 0
O=C(CCC1CCN(C(=O)c2ccco2)CC1)NCc1ccc(F)cc1 | 0 | 0 | 0 | - | 0 | 0 | - | -
SMILES | CF NFkB block | C8 TRAIL sens | HIF-2a block | PPC-1+TRAIL kill | Peg3 prom inh-1 | KKLEB cytotox | Peg3 prom inh-2 | CF NFkB conf | others
N=c1c(C(=O)NC2CCCC2)cc2c(=O)n3ccccc3nc2n1Cc1ccccc1 | 0 | 0 | 0 | - | 0 | 0 | - | -
CC(=O)Nc1cnc(-c2cc(C)c(O)c(C)c2)cn1 | 0 | 0 | 0 | - | 0 | 0 | - | -
Oc1cccc2ccc(/C=C/c3cccs3)nc12 | 0 | 0 | 0 | 0 | 0 | 0 | - | -
CCOC(=O)c1c(C)oc2c(F)c(F)c(F)c(F)c2c1=O | 0 | 94 | 64 | 0 | 105 | 0 | 99 | - | HIF-2a conf=66;HIF-1a cs=100
O=C(NCc1ccco1)/C(=C/c1ccc(C(F)(F)F)cc1)c1nc2ccccc2[nH]1 | 0 | 0 | 0 | 0 | 0 | 0 | - | -
O=C(Nc1nc2cc3c(cc2s1)OCCO3)c1ccc(N2C(=O)CCC2=O)cc1 | 0 | 0 | 0 | 0 | 0 | 0 | - | -
Cc1cccc(C)c1NC(=O)c1nc(S(=O)(=O)Cc2ccccc2)ncc1Cl | 95 | 0 | 77 | - | 100 | -88 | 97 | - | HIF-2a conf=69;HIF-1a cs=91
Cc1ccc(N(Cc2cc(=O)[nH]c3ccccc23)C(=O)CCl)c(C)c1 | 0 | 52 | 0 | - | 71 | 0 | 76 | - | Mdm2-MdmX confirm=101
O=C(Cc1ccccc1)Nc1ccc(NC(=O)c2ccco2)nc1 | 0 | 0 | 0 | 0 | 0 | 0 | - | -
Cc1ccc(Cc2c(-c3cccc(Cl)c3)nc3c(C)cc(Br)cn23)cc1 | 0 | 0 | 0 | - | 0 | 0 | - | -
COc1ccc(-c2ccc(C(=O)Nc3cccc(NS(C)(=O)=O)c3)c3occc23)c(C)c1 | 0 | 0 | 0 | - | 0 | 0 | - | -
